Assay outcomes (PubChem BioAssay)
An excerpt weighted towards active compounds, which were near 20% of everything screened.
Shiga inhibitor = inhibitors of Shiga toxin in Vero cells; AID 2315; inhibition, % at 38.7 µM; 9.2% of 290,000 active; Vero cells, Shiga toxin protein synthesis inhibition reporter; in the data active = inhibition mostly above about 28%, no sharp cut-off; inactive = mostly below about 43%; note: 0% is about no effect
HCMV antiviral = human cytomegalovirus inhibition; HFF cells, HCMV-luciferase reporter, 72 h; hits give low values; activity change, negative = inhibition, % at 57.5 µM; 4.5% of 410,000 active; in the data active = activity change below about -60%; inconclusive = no clear call, values can overlap the other calls; inactive = above about -39%; note: % is set by controls: 0 for no effect and ±100 for the full control effect
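Screen run at 2 compound doses on HFFs infected with reporter HCMV, MOI 1 PFU/cell. Luciferase activity from cell lysates at 72 h post infection gave inhibition relative to buffer-only and Salinomycin wells.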
Pf growth 48h = inhibits P. falciparum growth in the first generation, 48 h; 5.9% of 310,000 active; P. falciparum luciferase growth in erythrocytes, 48 h; AID 504832; Potency, µM (titrated, usually from 28.7 µM), for the others: top-dose activity change, negative = inhibition, actives largely listed as inhibitors; note: potency is the fitted concentration of half-maximal effect; % is set by controls: 0 for no effect and ±100 for the full control effect
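In quantitative HTS format, infected erythrocytes bearing luciferase-reporter parasites were treated for a single generation at 37 C. Luminescence after adding detection reagent served as the growth measure.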
Pf growth 96h = P. falciparum growth inhibition at 96 hours | 6.9% of 320,000 active | AID 504834 | P. falciparum luciferase reporter growth, 96 h | Potency, µM (doses to about 28.7 µM), for the others: at the top dose activity change, negative = inhibition, most hits filed as inhibitors; note: potency is the fitted concentration of half-maximal effect; % is set by controls: 0 for no effect and ±100 for the full control effect
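Two parasite generations (96 h, 37 C, 5% CO2) of compound exposure in infected erythrocytes (0.05% parasitemia, 2% hematocrit). Luciferase-reporter P. falciparum; decreased luminescence indicates inhibited growth, aimed at apicoplast-acting delayed death.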
Cycloheximide cs = counter-screen for Shiga toxin inhibitors: cycloheximide protein synthesis inhibition; max response, %; 12% of 300,000 active; cell reporter, cycloheximide protein synthesis inhibition counterscreen; in the data active = max response mostly above about 13%, no sharp cut-off; inactive = mostly below about 14%; note: read at 38.3 µM for the half of the compounds with a filed dose; 0% is about no effect
* hit, by the source's call. Unless noted, calls come from the whole dose curve; as a rule, active = well fitted inhibition curve with a large enough effect; inconclusive = small, poorly fitted or top-dose-only effect, or another doubt; inactive = no such curve, though single readings can be large or run the other way.

How did CCOCCCNC(=O)c1c[nH]c2ccc(S(=O)(=O)Nc3cccc(Cl)c3C)cc2c1=O do in these assays?
HCMV antiviral: 12

Results for Cc1ccc(NC(=O)C(Cc2ccccc2)NS(=O)(=O)c2ccc3c(c2)oc(=O)n3C)c(Cl)c1 (stereo unspecified) ?
HCMV antiviral: -24

What do the screens show for `COc1ccccc1CCC(=O)Nc1cccc(S(=O)(=O)N2CCOCC2)c1`?
Shiga inhibitor: 21; HCMV antiviral: 19; Pf growth 48h: inconclusive; Pf growth 96h: -27%; Cycloheximide cs: -4

How did COc1ccccc1N1CCN(C(=O)c2cccc(S(=O)(=O)N3CCCCCC3)c2)CC1 do in these assays?
HCMV antiviral: -30; Pf growth 48h: 13µM*; Pf growth 96h: inconclusive

What do the screens show for `COC(CNC(=O)CSCc1nc(-c2ccc(SC)cc2)oc1C)OC`?
Shiga inhibitor: 26; HCMV antiviral: inconclusive; Pf growth 48h: 21%; Pf growth 96h: 7%; Cycloheximide cs: 9

How did COc1ccc(NC(=O)CSc2nncn3c2cc2occc23)c(OC)c1 do in these assays?
HCMV antiviral: -37

Results for CC1(C)CC2CC(C)(CN2c2ncnc3ccccc23)C1 (stereo unspecified) ?
Shiga inhibitor: -7; HCMV antiviral: -63*; Pf growth 48h: inconclusive; Pf growth 96h: inconclusive; Cycloheximide cs: -2

Results for Cc1cccc(C(C(N)=O)c2ncc(C(F)(F)F)cc2Cl)c1 (stereo unspecified) ?
Shiga inhibitor: -14; HCMV antiviral: -4; Pf growth 48h: -19%; Pf growth 96h: 3%; Cycloheximide cs: -3

What do the screens show for `CCc1ccccc1NC(=O)c1ccc(-c2csc(C)n2)cc1`?
Shiga inhibitor: 53*; HCMV antiviral: 34; Pf growth 48h: 69%; Pf growth 96h: 53%; Cycloheximide cs: 27*

Results for CCn1c(SCC(=O)N2CCOCC2)nc2c([nH]c3ccccc32)c1=O ?
Shiga inhibitor: -4; HCMV antiviral: 211; Pf growth 48h: inconclusive; Pf growth 96h: 13µM*; Cycloheximide cs: -3

Results for COc1ccccc1C(=O)NC1(C(F)(F)F)C(=O)Nc2c1c(=O)[nH]c(=O)n2-c1ccc(F)cc1 (stereo unspecified) ?
HCMV antiviral: 12

What do the screens show for `COc1ccc(Br)cc1CNC(=O)Cn1ncn2nc(-c3cccs3)cc2c1=O`?
HCMV antiviral: -4

What do the screens show for `O=C(Nc1nnc(-c2ccccc2Cl)o1)c1ccc(S(=O)(=O)N2CCCCCC2)cc1`?
Shiga inhibitor: -1; Pf growth 48h: inconclusive; Pf growth 96h: 6%; Cycloheximide cs: 1

What do the screens show for `O=S(=O)(/C=C/c1ccccc1)N1CCN(c2nc(-c3cccnc3)nc3ccccc23)CC1`?
Shiga inhibitor: -12; HCMV antiviral: inconclusive; Pf growth 48h: inconclusive; Pf growth 96h: inconclusive; Cycloheximide cs: -8

What do the screens show for `CCc1noc(C)c1C(=O)OCC(=O)Nc1ncc(Cl)cc1Cl`?
Shiga inhibitor: -2; HCMV antiviral: -16; Pf growth 48h: 15%; Pf growth 96h: 88%; Cycloheximide cs: -2

How did COc1cccc(NC(=S)/C(=C(\[O-])c2cc(C)n(-c3ccccc3F)c2C)[n+]2ccc(N(C)C)cc2)c1 do in these assays?
Shiga inhibitor: 76; HCMV antiviral: -95*; Pf growth 48h: inconclusive; Pf growth 96h: 4.1µM*; Cycloheximide cs: 26*

What do the screens show for `Cc1nn(-c2ccccc2)c(C)c1C(=O)Oc1ccccc1`?
Shiga inhibitor: 59*; HCMV antiviral: 28; Pf growth 48h: 51%; Pf growth 96h: 54%; Cycloheximide cs: 36*

Results for O=C(/C=C/c1ccc(Cl)cc1)Nc1nccs1 ?
Shiga inhibitor: 70*; HCMV antiviral: 23; Pf growth 48h: 151%; Pf growth 96h: inconclusive; Cycloheximide cs: 54*

Results for COc1cccc(-c2cc(C(=O)N3CCc4ccccc4C3)no2)c1 ?
Shiga inhibitor: 6; HCMV antiviral: 17; Pf growth 48h: 22%; Pf growth 96h: 6%; Cycloheximide cs: 17*

How did CCOc1ccc2nc(N(Cc3cccnc3)C(=O)c3ccc4c(c3)OCCO4)sc2c1 do in these assays?
HCMV antiviral: 27

Results for Nc1nc(-c2ccc3c(c2)CCCC3)c(CC(=O)O)s1 ?
Shiga inhibitor: 7; HCMV antiviral: 23; Pf growth 48h: 25%; Pf growth 96h: -5%; Cycloheximide cs: 5

What do the screens show for `CC(C)c1cc(C(=O)Nc2cccc(C(F)(F)F)c2)no1`?
Shiga inhibitor: 121*; HCMV antiviral: 7; Pf growth 96h: inconclusive; Cycloheximide cs: 50*

What do the screens show for `O=C(NCC1COCCO1)c1cc(COc2c(F)cccc2F)on1` (stereo unspecified)?
Shiga inhibitor: 30; HCMV antiviral: 58; Pf growth 48h: 12%; Pf growth 96h: -19%; Cycloheximide cs: 26*

Results for COc1ccc(C(=O)Nc2cc(C)on2)cc1 ?
Shiga inhibitor: 47; HCMV antiviral: 39; Pf growth 48h: 123%; Pf growth 96h: 0%; Cycloheximide cs: 27*

Results for C=CCSc1nc2c(cc1C#N)CCC2 ?
Shiga inhibitor: 28; HCMV antiviral: 28; Pf growth 48h: -7%; Pf growth 96h: inconclusive; Cycloheximide cs: 16*

How did NC(=O)Cc1ccc(C(=O)c2ccc(Cl)cc2Cl)s1 do in these assays?
Shiga inhibitor: 48*; HCMV antiviral: -21; Pf growth 48h: 37%; Pf growth 96h: 51%; Cycloheximide cs: 23*

What do the screens show for `CC(C)CC(N=Cc1c(O)c2ccccc2oc1=O)C(=O)O` (stereo unspecified)?
Shiga inhibitor: 47; HCMV antiviral: 7; Pf growth 48h: 8%; Pf growth 96h: 21%; Cycloheximide cs: 10

What do the screens show for `COc1c[nH]n(C2CCCCC2)c(=O)c1=O`?
Shiga inhibitor: -13; HCMV antiviral: 6; Pf growth 48h: inconclusive; Pf growth 96h: inconclusive; Cycloheximide cs: -5

Results for O=C(N/N=C\c1ccco1)Nc1cccc(Cl)c1 ?
Shiga inhibitor: 142*; HCMV antiviral: 14; Pf growth 48h: 152%; Pf growth 96h: 57%; Cycloheximide cs: 80*

Results for CCOC(=O)c1c(C)[nH]c(C)c1S(=O)(=O)N1CCC(C(=O)NCc2ccccc2)CC1 ?
HCMV antiviral: 8

What do the screens show for `Cc1ccc(NC(=S)Nc2ccc(Br)cc2)cc1`?
Shiga inhibitor: 17; HCMV antiviral: -33; Pf growth 48h: 33%; Pf growth 96h: inconclusive; Cycloheximide cs: 23
